According to the supplement of paper PMC6555819:

Key:
Assay in all cases: PBM binding z-score (relative to random genomic background probes); higher = stronger binding; sequences stand for … in GC…GCGATTGACAGCGTAGAATGAAGG
[1] = test system: FXR:RXRa (NR concentration 270 nM, RXRa partner concentration 90 nM)
Summary of the method: (§1)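 Regression normalization was applied to scanned fluorescence from custom Agilent 4×180K protein-binding microarrays. Before scanning, arrays were incubated 1 h with ligand-free nuclear receptor dimers, and binding was detected with antibodies against each partner (one per run). Binding z-scores use the random background probes as reference.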

[2] = test system: LXRa:RXRa (NR concentration 270 nM, RXRa partner concentration 90 nM)
Summary of the method: as §1

[3] = test system: LXRa homodimer (NR concentration 270 nM)
Summary of the method: as §1

[4] = test system: LXRb:RXRa (NR concentration 270 nM, RXRa partner concentration 90 nM)
Summary of the method: as §1

[5] = test system: LXRb homodimer (NR concentration 270 nM)
Summary of the method: as §1

[6] = test system: PPARa:RXRa (NR concentration 270 nM, RXRa partner concentration 90 nM)
Summary of the method: as §1

[7] = test system: PPARg:RXRa (NR concentration 180 nM, RXRa partner concentration 90 nM)
Summary of the method: as §1

[8] = test system: PPARg:RXRa 270nM:90nM, anti-RXR (NR concentration 270 nM, RXRa partner concentration 90 nM)
Summary of the method: as §1

[9] = test system: PPARg:RXRa 30nM:10nM, anti-RXR (NR concentration 30 nM, RXRa partner concentration 10 nM)
Summary of the method: as §1

[10] = test system: PPARg:RXRa 90nM:30nM, anti-RXR (NR concentration 90 nM, RXRa partner concentration 30 nM)
Summary of the method: as §1

[11] = test system: PPARg:RXRa DBDmut IVT, anti-RXR (DBD mutation: RXRa K156A/R161A, NR concentration 270 nM, RXRa partner concentration 90 nM)
Summary of the method: as §1

[12] = test system: PPARg:RXRa IVT, anti-PPARg (NR concentration 270 nM, RXRa partner concentration 90 nM)
Summary of the method: as §1

[13] = test system: PPARg DBDmut:RXRa IVT, anti-PPARg (DBD mutation: PPARg1 K132A/R137A, NR concentration 270 nM, RXRa partner concentration 90 nM)
Summary of the method: as §1

[14] = test system: PPARg DBDmut IVT, anti-PPARg (DBD mutation: PPARg1 K132A/R137A, NR concentration 270 nM)
Summary of the method: as §1

[15] = test system: PPARg homodimer (NR concentration 180 nM)
Summary of the method: as §1

[16] = test system: PXR homodimer (NR concentration 270 nM)
Summary of the method: as §1

[17] = test system: RARa:RXR (NR concentration 270 nM, RXRa partner concentration 90 nM)
Summary of the method: as §1

[18] = test system: RARa homodimer (NR concentration 270 nM)
Summary of the method: as §1

[19] = test system: RARb:RXRa (NR concentration 270 nM, RXRa partner concentration 90 nM)
Summary of the method: as §1

Row | Sequence | PBM binding z-score [1] | PBM binding z-score [2] | PBM binding z-score [3] | PBM binding z-score [4] | PBM binding z-score [5] | PBM binding z-score [6] | PBM binding z-score [7] | PBM binding z-score [8] | PBM binding z-score [9] | PBM binding z-score [10] | PBM binding z-score [11] | PBM binding z-score [12] | PBM binding z-score [13] | PBM binding z-score [14] | PBM binding z-score [15] | PBM binding z-score [16] | PBM binding z-score [17] | PBM binding z-score [18] | PBM binding z-score [19]
1 | GCTCGGGGGACAAGGTCAGAGCTTTGTCCGTAGA | 3.46 | 3.46 | 0.143 | 3.96 | 4.29 | 4.25 | 3.61 | 4.54 | 1.72 | 3.56 | 2.28 | 3.25 | 1.23 | 1.71 | 1.58 | 0.127 | 3.59 | -0.41 | 3.92
2 | ATCGAAAGGTCGTGAGGTGACTATACAGAAAGGC | 5.54 | 4.2 | 0.422 | 3.45 | 0.557 | 5.49 | 4.59 | 4.64 | 1.98 | 3.39 | 0.761 | 2.62 | 1.76 | 1.47 | 1.55 | 0.227 | 4.52 | 1.01 | 3.99
3 | GATACAAGGTCAGCTAGAGGCCAGAGTATGGAAA | 5.51 | 3.77 | 0.325 | 2.78 | -0.103 | 4.53 | 3.95 | 3.5 | 1.23 | 2.18 | 2.56 | 3.25 | 0.75 | 0.155 | 3.37 | 0.19 | 4.64 | 1.06 | 5.05
4 | CGTCCAAGGTCAGAGAGGTCACTGAATGCCGAGT | 6.61 | 5.79 | 4.5 | 5.36 | 0.485 | 5.61 | 4.58 | 5.36 | 1.92 | 4.08 | 3.27 | 4.05 | 0.000167 | 0.0701 | 3.8 | 13.1 | 6.81 | 1.13 | 5.37
5 | AGAATGAGGTTATACGTAGGTCAGGGAAGAAAGT | 3.33 | 4.18 | 1.07 | 3.2 | 0.0984 | 4.04 | 2.84 | 2.74 | 0.859 | 2.05 | 3.82 | 2.92 | 1.18 | 0.81 | 3.44 | 0.992 | 4.71 | 0.747 | 3.19
6 | CTCGAAAGGTCGTCCTCAGGTGAGTATACCAAAC | 4.94 | 3.75 | 0.547 | 3.32 | 0.328 | 4.54 | 2.08 | 3.47 | 0.492 | 2.43 | 0.175 | 1.77 | 0.216 | -0.144 | 1.94 | 0.134 | 4.1 | -0.0286 | 3.8
7 | TCTCGGAGGACACGAAAGGTGAGAGCTCGACATC | 0.988 | 0.364 | -0.458 | -0.112 | -0.994 | 1.22 | 0.346 | 1.01 | 2.1 | 1.25 | 1.27 | 0.956 | -0.191 | -0.811 | 0.673 | -0.496 | 1.05 | -0.329 | 2.26
8 | AATACAGGGTCACTAGGCCAGAGTGGGTACGAAT | 5.94 | 5.03 | 0.964 | 3.77 | 0.863 | 5.69 | 8.11 | 6.63 | 3.08 | 5.4 | 3.88 | 5.89 | 2.29 | 2.32 | 2.94 | 0.0148 | 4.01 | 0.459 | 4.03
9 | GATACAGGGGCAAGGCCAGAGTACGCGTATTGAT | -0.0183 | -0.167 | -0.13 | 0.382 | -0.692 | 0.546 | 0.875 | 0.31 | 0.0579 | 0.23 | 0.794 | 0.691 | -0.76 | -0.28 | 0.334 | 0.0474 | 0.0151 | -0.216 | 1.65
10 | ATATGTAGGTTAGCTGGCGTCATTCAGACTAGGC | -0.167 | 0.0704 | -0.277 | -0.239 | 0.141 | 1.69 | 2.61 | 2.43 | 0.729 | 1.81 | 6.56 | 5.58 | 1.28 | 0.35 | 0.334 | -0.283 | 0.227 | 0.262 | 0.462
11 | CCTTACGGGTCACTCTAGGTTATAGCATCGGAGT | 5.09 | 7.69 | 1.83 | 5.58 | 0.329 | 4.68 | 3.33 | 3.69 | 1.3 | 2.76 | 3.21 | 3.69 | 0.202 | -0.339 | 1.82 | 0.568 | 3.43 | 0.346 | 3.68
12 | AATACAGGGTCGCTAGGCCAGAGTAGGTACGAAT | 0.424 | 0.524 | -0.204 | 0.525 | -0.053 | 1.37 | 1.05 | 0.765 | 0.105 | 0.482 | 0.129 | 1.16 | 0.521 | -0.263 | 0.213 | -0.199 | 0.9 | 0.178 | 1.49
13 | CGTCCGAGGTCAAAGGTCAGTGAAGAGATGACGG | 8.25 | 7.31 | 3.51 | 7.09 | 2.24 | 7.17 | 11.3 | 9.76 | 8.58 | 11.5 | 4.36 | 6.35 | 2.87 | 3.81 | 5.95 | 3.02 | 8.81 | 4.96 | 5.93
14 | CTCGAAAGGTCGTGCTCAGGTGAGTACACCAAAC | 5.63 | 3.63 | 0.149 | 3.14 | 0.685 | 4.94 | 3.11 | 4.4 | 1.61 | 2.91 | 1.21 | 2.09 | 1.56 | 1.04 | 2.94 | 0.541 | 4.67 | 0.374 | 4.05
15 | CTCGAAAGGTCGTGCTCAGGTGAGTATGCCAAAC | 4.94 | 4.15 | 0.0245 | 3.2 | -0.0304 | 4.79 | 2.57 | 3.95 | 1.25 | 2.67 | 1.24 | 1.96 | 0.261 | 0.173 | 1.39 | 0.126 | 4.18 | 0.00788 | 3.83
